The source of these data is PubChem BioAssay (EPA / NIEHS).

The term AC50 denotes the concentration giving half of the maximal activity seen.

Activity calls are given as the source filed them. Rule for the calls: active = hit-call score of the fitted dose curve at least 0.9, where 1 is the maximum; inactive = score below 0.9.

Assay [1] can be described thus: ATG_GLI_CIS: Attagene CIS-FACTORIAL HepG2 Assay for human Zinc Finger Protein GLI1 (AID 2282945). The settings on record: HepG2, Attagene cis-factorial reporter mRNA, GLI element; actives raise or lower the signal. In a few lines: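 HepG2 cells transiently transfected with cis-promoter multiplexed reporter units report endogenous transcription factor activity. After 24 h chemical exposure, reporter mRNA was quantified by RT-PCR, 6-FAM labelling, HpaI digestion and capillary electrophoresis, with bidirectional fitting against DMSO.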

Assay [2] is described as follows: ATG_GRE_CIS: Attagene CIS-FACTORIAL HepG2 Assay for human Glucocorticoid Response Elements (GRE) (AID 2282947). The settings on record: HepG2 GRE cis-reporter, Attagene multiplex mRNA; actives raise or lower the signal. In a few lines: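 Cells (HepG2) bearing transfected cis-promoter reporter transcription units were treated with chemical for 24 hours. Reporter mRNA was measured via RT-PCR with capillary electrophoresis, and activity was fitted in both directions relative to DMSO.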

Assay [3] in a line: ATG_ISRE_CIS: Attagene CIS-FACTORIAL HepG2 Assay for human Interferon Regulatory Factor 1 (IRF1) binding to an Interferon-Stimulated Response Element (ISRE) (AID 2282948). The settings on record: HepG2 ISRE cis-reporter (Attagene), mRNA transcription readout; actives raise or lower the signal. In a few lines: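 Read-out: fluorescent RT-PCR products resolved by capillary electrophoresis, reporting endogenous transcription factor activity via ISRE-driven reporter mRNA in transfected HepG2 cells dosed for 24 h; gain or loss fitted relative to DMSO.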

The nature of assay [4]: ATG_M_32_CIS: Attagene CIS-FACTORIAL HepG2 Assay for M32 Transcription Factor (Internal Marker) (AID 2282949).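 Note: background control marker of the multiplexed CIS panel rather than a real target.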 The settings on record: HepG2 Attagene cis-factorial M32 reporter, mRNA; actives raise or lower the signal. In a few lines:
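HepG2 transfectants (cis-regulated reporter transcription units) dosed 24 h. Reporter mRNA by RT-PCR plus CE, analysed as gain or loss relative to DMSO.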

The nature of assay [5]: ATG_M_06_CIS: Attagene CIS-FACTORIAL HepG2 Assay for M06 Transcription Factor (Internal Marker) (AID 2282950). The settings on record: HepG2 Attagene CIS-FACTORIAL M06 internal marker reporter; actives raise or lower the signal. In a few lines: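 Cells (HepG2, transiently carrying cis-driven reporter units) receive chemical for 24 h before RNA isolation. Reporter cDNA is PCR-amplified, FAM-labelled by primer extension, HpaI-digested and sized on a capillary analyser.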

Assay [6] has as its target Hepatocyte nuclear factor 6 (Homo sapiens) (UniProt Q9UBC0). Kind of assay: ATG_HNF6_CIS: Attagene CIS-FACTORIAL HepG2 Assay for human Hepatocyte Nuclear Factor 6 (HNF6) (AID 2282952). Conditions: HepG2 Attagene cis-factorial HNF6 reporter transcription; actives raise or lower the signal. In a few lines: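 Twenty-four-hour chemical treatment of reporter-transfected HepG2 cells precedes RNA isolation, DNase-treated reverse transcription and PCR of reporter sequences. Labelled fragments are sized by capillary electrophoresis and fitted bidirectionally versus DMSO.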

Assay [7] deals with Heat shock factor protein 1 (Homo sapiens) (UniProt Q00613). Briefly: ATG_HSE_CIS: Attagene CIS-FACTORIAL HepG2 Assay for human Heat Shock Transcription Factor 1 (HSE) (AID 2282953). The settings on record: HepG2 HSE cis-reporter, Attagene RNA transcription; actives raise or lower the signal. In a few lines: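 Liver-derived HepG2 cells carry transiently introduced multiple reporter units governed by cis promoters. Reporter RNA measured 24 h post-dose through reverse transcription, PCR amplification, fluorescent labelling and capillary electrophoresis, normalised to DMSO.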
Heat shock factor protein 1 (Homo sapiens), sequence (Q00613 whole entry, looked up): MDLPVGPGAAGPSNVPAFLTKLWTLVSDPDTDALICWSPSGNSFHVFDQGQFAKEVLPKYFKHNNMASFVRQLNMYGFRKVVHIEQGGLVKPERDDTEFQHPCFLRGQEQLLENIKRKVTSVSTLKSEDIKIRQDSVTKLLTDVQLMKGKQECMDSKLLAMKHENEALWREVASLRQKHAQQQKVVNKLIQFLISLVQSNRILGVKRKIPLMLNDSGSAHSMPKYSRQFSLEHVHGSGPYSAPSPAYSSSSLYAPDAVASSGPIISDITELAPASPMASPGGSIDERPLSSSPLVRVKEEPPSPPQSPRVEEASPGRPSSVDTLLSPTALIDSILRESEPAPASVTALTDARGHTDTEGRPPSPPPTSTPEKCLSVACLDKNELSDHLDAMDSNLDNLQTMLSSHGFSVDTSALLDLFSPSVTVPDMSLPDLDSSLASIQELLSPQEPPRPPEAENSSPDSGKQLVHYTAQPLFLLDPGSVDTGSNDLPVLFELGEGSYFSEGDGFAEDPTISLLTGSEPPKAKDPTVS

Assay [8] concerns the target Hypoxia-inducible factor 1-alpha (Homo sapiens) (UniProt Q16665). Briefly: ATG_HIF1a_CIS: Attagene CIS-FACTORIAL HepG2 Assay for human Hypoxia Inducible Factor 1 (HIF1A) (AID 2282951). The settings on record: HepG2 Attagene cis-factorial HIF1a reporter transcription; actives raise or lower the signal. In a few lines:
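Activity is fitted in both directions relative to DMSO. Reporter transcripts are read by RT-PCR, fluorescent primer extension and capillary electrophoresis after 24 h chemical treatment. The cells are HepG2 carrying transiently transfected cis-element-driven reporter units responding to endogenous factors.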

Assay [9] in a line: ATG_MRE_CIS: Attagene CIS-FACTORIAL HepG2 Assay for human Metal Responsive Element (MRE) (AID 2282954). Conditions: HepG2 MRE cis-reporter transcription, Attagene multiplex; actives raise or lower the signal. In a few lines:
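Cells were transfected with cis-promoter reporter transcription units, then dosed for 24 h. RNA was reverse-transcribed, amplified, fluorescently labelled and resolved by capillary electrophoresis, and activity was fitted in both directions relative to DMSO.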

Hepatocyte nuclear factor 6 (Homo sapiens), sequence (Q9UBC0 whole entry, looked up, the tested form may be a part): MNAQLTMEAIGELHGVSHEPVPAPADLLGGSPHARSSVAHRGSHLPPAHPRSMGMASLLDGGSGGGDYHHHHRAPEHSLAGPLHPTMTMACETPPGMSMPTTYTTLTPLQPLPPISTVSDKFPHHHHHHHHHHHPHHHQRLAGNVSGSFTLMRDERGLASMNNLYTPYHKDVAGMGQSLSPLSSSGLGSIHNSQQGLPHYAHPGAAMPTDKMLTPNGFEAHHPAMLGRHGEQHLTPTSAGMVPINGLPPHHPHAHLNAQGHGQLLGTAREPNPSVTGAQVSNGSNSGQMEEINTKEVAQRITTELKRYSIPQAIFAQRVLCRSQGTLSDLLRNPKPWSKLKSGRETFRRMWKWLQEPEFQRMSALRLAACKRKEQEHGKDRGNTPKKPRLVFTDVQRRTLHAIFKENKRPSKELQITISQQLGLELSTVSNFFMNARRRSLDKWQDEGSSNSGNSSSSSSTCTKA
Hypoxia-inducible factor 1-alpha (Homo sapiens), sequence (Q16665 whole entry, looked up): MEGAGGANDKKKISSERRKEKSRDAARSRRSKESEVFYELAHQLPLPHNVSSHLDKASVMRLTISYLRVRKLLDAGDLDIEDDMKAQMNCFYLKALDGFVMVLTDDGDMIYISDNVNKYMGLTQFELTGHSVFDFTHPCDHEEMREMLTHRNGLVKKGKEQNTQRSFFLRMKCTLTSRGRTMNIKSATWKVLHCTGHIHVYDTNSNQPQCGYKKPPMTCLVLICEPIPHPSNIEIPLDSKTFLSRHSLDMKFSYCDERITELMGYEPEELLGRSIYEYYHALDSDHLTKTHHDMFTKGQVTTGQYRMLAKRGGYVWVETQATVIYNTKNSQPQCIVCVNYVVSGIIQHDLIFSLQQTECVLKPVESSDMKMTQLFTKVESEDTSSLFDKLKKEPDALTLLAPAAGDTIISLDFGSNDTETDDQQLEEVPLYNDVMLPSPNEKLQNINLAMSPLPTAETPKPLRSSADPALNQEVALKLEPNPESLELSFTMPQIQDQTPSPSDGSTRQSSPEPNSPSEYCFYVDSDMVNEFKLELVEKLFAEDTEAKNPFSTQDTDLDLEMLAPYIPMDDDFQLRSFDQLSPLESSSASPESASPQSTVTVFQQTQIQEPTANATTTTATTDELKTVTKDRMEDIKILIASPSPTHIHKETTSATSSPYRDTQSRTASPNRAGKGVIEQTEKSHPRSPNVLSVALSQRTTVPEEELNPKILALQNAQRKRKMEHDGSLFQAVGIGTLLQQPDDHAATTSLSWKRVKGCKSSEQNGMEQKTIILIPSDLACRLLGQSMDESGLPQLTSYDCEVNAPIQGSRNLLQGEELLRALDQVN

For the compound `CC(C)Cc1ccc(C(C)C(=O)O)cc1` (stereo not given), the outcome in [1], in assay [2], in [3], in assay [4], in assay [5] and in [6] was inactive. Moreover, the compound was called inactive in assay [7].

In the case of `CC(=O)c1ccc(C)cc1`, the outcome in assay [1], in [2], in assay [3], in [4], in [5] and in [8] was inactive. The compound was classed as inactive in [6], in [7] and in assay [9].

With `CC1(C)CC(N)CC(C)(CN)C1` (stereo not given), the call in assay [1], in assay [2], in assay [3], in [4], in [5] and in assay [8] was inactive. For the same compound, the result in assay [6], in assay [7] and in assay [9] was inactive.

Regarding `O=C(O)c1cc2ccccc2cc1O`, the compound was called inactive in assay [1], in assay [2], in [3], in assay [4], in [5] and in assay [8]. Further, the compound was classed as inactive in assay [6] and in assay [9].

`O=C(OCc1ccccc1)c1ccccc1O`: the result in [1], in assay [2], in assay [3], in assay [4], in assay [5] and in [8] was inactive. In addition, the call in assay [6], in [7] and in assay [9] was inactive.

For the compound `CCCCN(CCO)CCO`, the outcome in [1], in assay [2], in assay [3], in [4], in assay [5] and in [6] was inactive. Further, the result in [7] was inactive.

`Nc1ccc(O)c(N)c1`: the compound was called inactive in assay [1], in assay [2], in [3], in assay [4], in [5] and in assay [8]. Further, the compound was called inactive in assay [6] and in [9].

As to `CC1(C)[C@H](C=C(Cl)Cl)[C@H]1C(=O)OCc1cccc(Oc2ccccc2)c1`, the call in assay [1], in assay [2], in [3], in assay [4], in assay [5] and in assay [8] was inactive. Further, the compound was called inactive in [6], in assay [7] and in assay [9].

Turning to `Cc1ccncc1`, the compound was classed as inactive in assay [1], in [2], in assay [3], in assay [4], in [5] and in assay [8]. Further, the result in [6], in assay [7] and in assay [9] was inactive.

Regarding `CCCC1CCOC(C)S1` (stereo not given), the result in assay [1], in [2], in [3], in assay [4], in assay [5] and in [8] was inactive. Besides, the compound was called inactive in assay [6], in assay [7] and in assay [9].

For `C1COCO1`, the compound was called inactive in [1], in assay [2], in assay [3], in [4], in assay [5] and in assay [6]. In addition, the call in assay [7] was inactive.

Turning to `C=COCC1CCC(COC=C)CC1` (stereo not given), the call in [1], in [2], in assay [3], in assay [4], in assay [5] and in assay [8] was inactive. The compound was classed as inactive in assay [6] and in assay [9].

Consider `N=C1N=C(N)c2ccccc21`, for which the result in [1], in assay [2], in [4], in [5], in [8] and in [6] was inactive. Also, in assay [7], the compound was classed as inactive. Moreover, the AC50 was 74.1 µM (active) in [3] and 74.5 µM (active) in assay [9].

Consider `O=C1CCCCCCCCCCCC(=O)OCCO1`, for which the compound was called inactive in [1], in assay [2], in assay [3], in assay [4], in [5] and in assay [8]. Besides, the compound was classed as inactive in assay [6], in [7] and in assay [9].

Take `O=Cc1ccccc1O`: the outcome in assay [1], in [2], in [3], in assay [4], in assay [5] and in assay [8] was inactive. The outcome in assay [6] and in assay [9] was inactive.
